Screening results deposited in PubChem by National Center for Advancing Translational Sciences (NCATS).
Compounds with a hit are over-represented: about 11% of the library has one in this group of screens.
L3MBTL1 inh: inhibitors of human L3MBTL1. AlphaScreen L3MBTL1–H3K9me1 peptide binding. 230,000 compounds, 0.66% hits. Potency, µM (series often up to 57.1 µM), inactives show top-dose activity, negative = inhibition, actives largely listed as inhibitors. Q9Y468; note: % is set by controls: 0 for no effect and ±100 for the full control effect; nearly all actives have a fitted effect of over 60% in size
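First, the protein-peptide complex forms for 30 min at room temperature (L3MBTL1 50 nM, biotinylated H3K9me1 peptide 75 nM). Next, compounds are pin-transferred and incubated 30 min. Finally, AlphaScreen beads are added and read after 30 min.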
JMJD2A Tudor inh: inhibitors of human JMJD2A Tudor domain | Potency, µM (titrated, usually from 114 µM), for the others: top-dose activity change, negative = inhibition, hits mostly inhibitors | 390,000 compounds, 4.4% hits | O75164 | AlphaScreen JMJD2A-Tudor / H3K4me3 peptide binding; note: % is set by controls: 0 for no effect and ±100 for the full control effect; nearly all actives have a fitted effect of over 50% in size
G9a inh: blocks human histone lysine methyltransferase G9a | Q96KQ7 | G9a H3K9 monomethylation, AlphaScreen, 2 h | Potency, µM (top dose mostly 102 µM), without a hit: at the highest dose activity, negative = inhibition, actives largely listed as inhibitors | 350,000 compounds, 8.8% hits | AID 504332; note: % is set by controls: 0 for no effect and ±100 for the full control effect; nearly all actives have a fitted effect of over 75% in size
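Quantitative HTS format: methyltransferase activity on a biotin-tagged H3K9 peptide is measured by AlphaScreen, using a rabbit anti-monomethyl-H3K9 antibody with streptavidin donor and anti-IgG acceptor beads. Final levels are 20 nM enzyme, 500 nM peptide, 20 uM SAM; 2 h RT.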
BAZ2B block: blocks human BAZ2B; Q9UIF8; Potency, µM (top dose mostly 114 µM), for the others: at the top dose activity change, negative = inhibition, most hits filed as inhibitors; AlphaScreen BAZ2B-H3K14Ac peptide displacement; AID 504333; 360,000 compounds, 4.4% hits; note: % is set by controls: 0 for no effect and ±100 for the full control effect; nearly all actives have a fitted effect of over 60% in size
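Inhibition is scored as reduced AlphaScreen emission. The BAZ2B/b-H3(5-23)K14Ac complex (50 nM each) in PBS pH 7.4, 0.01% Tween-20 meets compound (up to 110 uM) for 30 min at RT before bead addition.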
HP1b chromo inh: HP1-beta chromodomain-methylated histone interaction inhibition. P83916. AlphaScreen HP1-beta / biotin-H3K9me3 peptide binding. Potency, µM (highest dose often 114 µM), for the others: at the highest dose activity change, negative = inhibition, actives largely listed as inhibitors. 390,000 compounds, 0.56% hits. AID 540317; note: nearly all actives have a fitted effect of over 70% in size
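HP1-beta protein (50 nM final) preincubated 30 min at room temperature with biotinylated H3(1-18)K9me3 peptide (50 nM) in PBS pH 7.4, 0.01% Tween-20, then compound added for 30 min. AlphaScreen streptavidin donor/nickel chelate acceptor beads (10 ug/mL final), 30 min dark, luminescence read.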
* hit, by the source's call; ? = inconclusive; nt = no result shown; ! = not active in a repeat; [ ] = dose if it differs, or a comment. Calls come from the whole dose curve; as a rule, active = well fitted inhibition curve with a large enough effect; inconclusive = small, poorly fitted or top-dose-only effect; inactive = no such curve, though single readings can be large or run the other way. Potency is the fitted concentration of half-maximal effect.

SMILES	L3MBTL1 inh	JMJD2A Tudor inh	G9a inh	BAZ2B block	HP1b chromo inh
Oc1ccc(NC(=S)Nc2ccccc2)cc1	3%	-10%	50µM*	-17%	19%
Cc1ccc(CN(C)C(=O)CCc2nc3sc4c(c3c(=O)[nH]2)CCCC4)o1	nt	71µM*	nt	-37%	-10%
OCc1c[nH]c2ccccc12	-7%	-29%	13µM*!	-11%	43%
CSc1nncn1/N=C/c1ccc([N+](=O)[O-])cc1	-1%	-3%	-2%	-16%	26%
CCOc1ccc(S(=O)(=O)N2CCCC(C(=O)N3CCCC3)C2)cc1 (stereo unspecified)	nt	-1%	16%	-2%	35%
Nc1nc(NCc2ccco2)nc(N2CCCC2)c1[N+](=O)[O-]	-10%	-26%	nt	71µM*	-9%
CC(C)c1nc(SCC(=O)Nc2ccc(N(C)C)cc2)c2ccccc2n1	-4%	?	8.9µM*	?	-12%
CCC(C)NC(=O)c1ccc2c(c1)sc1nc(-c3ccc(OC)cc3)cn12 (stereo unspecified)	nt	-6%	-11%[59 µM]	-15%	22%
COc1ccc(C)c2sc(N(CCCN(C)C)C(=O)CS(=O)(=O)c3ccc(F)cc3)nc12	-13%	-16%	3%[59 µM]	-3%	14%
NC(=O)c1ccc[n+]([C@H]2O[C@@H](COP(=O)([O-])OP(=O)(O)OC[C@H]3O[C@@H](n4cnc5c(N)ncnc54)[C@H](O)[C@@H]3O)[C@H](O)[C@@H]2O)c1	-94%	79µM*	-25%[12.7 µM]	35µM*	23%
CCOc1cc(N2CCOCC2)c(OCC)cc1NC(=O)C(C)Oc1ccccc1 (stereo unspecified)	-26%	35µM*	nt	nt	-17%[57 µM]
Clc1cccc(N2CCN(CCCN3CCN(c4ccccc4)CC3)CC2)c1	nt	?	nt	nt	-22%[57 µM]
COc1ccc(C(=O)NC(=S)Nc2ccc(Cc3ccncc3)cc2)cc1	-4%[11.4 µM]	?	?	?	-21%
C/C(=N\Nc1ccc(Cl)c(Cl)c1)c1ccc(-n2ccnc2)cc1	-16%	-31%	11µM*	?	13%
COCCNC(=S)Nc1ccc(N2CCCCC2)cc1	nt	?	8.9µM*	50µM*	?
CCCN1C(=O)C(O)(CC(=O)c2cccc(OC)c2)c2ccccc21 (stereo unspecified)	nt	?	-39%[12.7 µM]	56µM*	-39%
CCC(C)NC(=O)c1cc2cc(S(=O)(=O)N3CCCCC3)ccc2n1C (stereo unspecified)	nt	-12%	14%[59 µM]	4%	19%[57 µM]
Cc1ccc(C(=O)Nc2ccc3oc(-c4ccc(C(C)(C)C)cc4)nc3c2)cc1	nt	-13%	20%[59 µM]	5%	20%
CCOc1ccc(S(=O)(=O)c2cn(C)c3ccccc3c2=O)cc1	nt	0%	-2%[59 µM]	-2%	56%
CCN1CCc2c(sc(NC(=O)c3ccc(S(=O)(=O)N(C)C4CCCCC4)cc3)c2C(N)=O)C1	nt	-35%	?	-19%	17%
CCOC(=O)c1cnc2ccccc2c1Nc1cc(C(=O)O)ccc1C	nt	-3%[11.4 µM]	50µM*	-1%	49%
C[N+](C)(C)CCC(=O)c1cccc2ccccc12	nt	nt	0.5µM*	nt	nt
CC1CCN(C(=O)CCNS(=O)(=O)c2ccc(Br)cc2)CC1	3%	-2%	-3%[12.7 µM]	-5%	55%
CCN(CC)/[N+]([O-])=N/Oc1cc(O/N=[N+](\[O-])N(C)C)c([N+](=O)[O-])cc1[N+](=O)[O-]	nt	?	nt	nt	-5%
C[N+]12CCCCC1[C@@H](CO)CCC2 (stereo partly specified)	nt	-12%	50µM*	-33%	14%
COc1ccc(NC(=O)C2CCN(S(=O)(=O)c3c(C)noc3/C=C/N(C)C)CC2)cc1	nt	-18%	25%	-21%	30%
CCN(CC)c1ccc(NS(=O)(=O)c2ccc3c(c2)oc(=O)n3C)c(C)c1	-29%	?	40µM*	-16%	?
CC1CCCN(C2=C(NS(=O)(=O)c3ccc(Br)cc3)C(=O)c3ccccc3C2=O)C1 (stereo unspecified)	nt	3.5µM*	?	3.5µM*	?
